# Results: PubChem BioAssay (NCATS)
# Unmarked numbers belong to inactive results. Records with an inconclusive call do not appear. Where a call stands in place of a potency, no number is given. Calls of active or inactive are those of the source. Calls come from the whole dose curve; as a rule, active = well fitted curve in the direction sought with a large enough effect; inconclusive = small, poorly fitted or top-dose-only effect, or another doubt; inactive = no such curve, though single readings can be large; an effect the other way counts as inactive or inconclusive.
# Key:
# [1] = system: Zika virus NS2B-NS3 protease (linked construct); experiment: Primary screen NINDS Rhodamine qHTS for Zika virus inhibitors (AID 1347160); note: nearly all actives have a fitted effect of over 55% in size; note: potency is the fitted concentration of half-maximal effect
# How it was run: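 Each compound, titrated, sat 15 min with 25 nM linked protease before 1.5 microM Rhodamine110 substrate went in. Fluorescence gain over the next 15 min, in pH 8.0 Tris with Tween 20, gave Hill-fitted curves.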
# [2] = molecular target: Calcium and integrin-binding protein 1 (Homo sapiens) (UniProt Q99828); experiment: Primary qHTS for Identification of Calcium Integrin Binding Protein 1 (CIB1) Competitor (AID 1508620);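 note: GST tagged CIB1 binding a fluorescein labelled alphaIIb integrin peptide tracer; top concentration of the series differs between compounds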
# Calcium and integrin-binding protein 1 (Homo sapiens), sequence (Q99828 whole entry, looked up): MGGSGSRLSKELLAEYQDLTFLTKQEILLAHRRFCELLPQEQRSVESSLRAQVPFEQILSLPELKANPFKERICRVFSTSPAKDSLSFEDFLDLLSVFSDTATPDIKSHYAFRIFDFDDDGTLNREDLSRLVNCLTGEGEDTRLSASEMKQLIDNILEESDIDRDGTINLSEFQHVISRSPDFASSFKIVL
# How it was run: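 Fluorescence polarization competition: CIB1-GST (1 uM final) preincubated with compound 15 min at room temperature, then FITC-labeled alphaIIb peptide (100 nM final) added for another 15 min. Polarization read at Ex 480/Em 540.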
# [3] = molecular target: Glutathione peroxidase 1 (Homo sapiens) (UniProt P07203); experiment: Primary qHTS Assay for Inhibitors of Recombinant Selenoprotein Glutathione Peroxidase 1 (GPX1) (AID 1845191); note: nearly all actives have a fitted effect of over 65% in size
# Glutathione peroxidase 1 (Homo sapiens), sequence (P07203 whole entry, looked up): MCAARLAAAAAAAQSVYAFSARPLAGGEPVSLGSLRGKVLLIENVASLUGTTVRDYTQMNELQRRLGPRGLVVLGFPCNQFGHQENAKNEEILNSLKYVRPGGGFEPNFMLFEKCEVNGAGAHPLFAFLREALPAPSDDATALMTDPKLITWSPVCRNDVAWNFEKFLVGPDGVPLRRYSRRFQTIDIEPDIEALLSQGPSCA
# How it was run: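 GPX1 10 nM, GR 100 nM, GSH 1 mM, NADPH 0.5 mM, CHP 0.5 mM (final). 30-min cpd preincubation, RT. Ex340/Em450 read t=0, t=15 min.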
# [4] = molecular target: Phospholipid hydroperoxide glutathione peroxidase GPX4 (Homo sapiens) (UniProt P36969); experiment: Primary qHTS Assay for Inhibitors of Recombinant Selenoprotein Glutathione Peroxidase 4 (GPX4) (AID 1845192); note: nearly all actives have a fitted effect of over 65% in size
# Phospholipid hydroperoxide glutathione peroxidase GPX4 (Homo sapiens), sequence (P36969 whole entry, looked up): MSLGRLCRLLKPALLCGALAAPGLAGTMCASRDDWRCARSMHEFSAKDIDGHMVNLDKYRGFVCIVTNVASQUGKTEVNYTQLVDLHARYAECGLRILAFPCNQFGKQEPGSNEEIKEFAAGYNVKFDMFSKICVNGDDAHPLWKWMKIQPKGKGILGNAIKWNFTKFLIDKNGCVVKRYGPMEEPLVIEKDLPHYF
# How it was run: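 qHTS, GR-coupled: GPX4 200 nM + cpd 30 min RT → GSH 1 mM, NADPH 0.5 mM, GR 100 nM → CHP 0.5 mM start; fluor 340/450 at t0 and t15 min; no-enzyme wells as control.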
# [5] = molecular target: Luciferin 4-monooxygenase (Photinus pyralis) (UniProt P08659); experiment: Primary firefly luciferase (FLuc) qHTS assay for identification of artifact compounds. (AID 1845220); settings: outcome: dose series up to 54.1 µM unless noted; note: nearly all actives have a fitted effect of over 60% in size
# How it was run: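 Reaction readout was CCD-imaged luminescence, taken 5 min after adding 10 nM purified firefly enzyme to compound-treated wells holding 10 uM luciferin and ATP in pH 7.6 buffer.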
# [6] = system: Nanoluciferase (engineered Oplophorus gracilirostris luciferase); experiment: Primary Nanoluciferase (NLuc) qHTS assay for identification of artifact compounds. (AID 1845222);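 note: NLuc secreted into diluted conditioned medium of S16 cells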
# How it was run: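 Concentration-response data were obtained by luminescence after 5 min with Nano-Glo substrate at 1:100. The enzyme was diluted S16 NLuc-expressing cell medium, preincubated with compound for 15 min at RT. Curves were fitted with a 4-parameter Hill model.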
# [7] = Primary redox qHTS assay for identification of artifact compounds. (AID 1845223)
# How it was run: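 Redox-cycling detection via DTT (250 uM final) oxidation coupled to Amplex Red (25 uM)/HRP (250 mU/mL) in HBSS. 15 min preincubation plus 30 min after DTT, room temperature. Ex/Em 525/598 nm; 4-parameter Hill fit against DMSO and 10 uM DA3003.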
# NIH3T3 = experiment: Cytotoxic Profiling of Annotated Libraries Using Quantitative High-Throughput Screening (AID 1296008); settings: Five cell lines viability, CellTiter-Glo ATP luminescence, 48-72 h; max response: stronger effect = lower value; note: nearly all actives have a fitted effect of over 60% in size; note: potency is the fitted concentration of half-maximal effect
# How it was run: (§1)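 Compounds were pin-transferred onto cells and incubated 48 or 72 hr at 37 degree Celsius, 95% humidity. CellTiter-Glo was added, plates sat 10 min at room temperature, then ATP-coupled luminescence was imaged as the viability read-out.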
# C33A = experiment: Primary qHTS to identify gynecologic anti-cancer compounds using libraries of approved drugs and bioactive compounds (AID 1345084); settings: Gynecologic cancer cell panel viability, ATPlite luminescence, 48 h; series mostly up to 57.5 µM; note: nearly all actives have a fitted effect of over 55% in size; note: potency is the fitted concentration of half-maximal effect
# How it was run: (§2)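 Five-point cytotoxicity, 48 h drug exposure at 37 C, 5% CO2, on cells seeded 16 h beforehand. ATP content read by ATPlite luminescence.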
# CASKI = experiment: as above; settings: Gynecologic cancer cell panel viability, ATPlite luminescence, 48 h; series mostly up to 57.5 µM
# How it was run: as §2
# Es-2 = experiment: as above; settings: Gynecologic cancer cell panel viability, ATPlite luminescence, 48 h; series mostly up to 57.5 µM
# How it was run: as §2
# Hek293T = experiment: as above; settings: Gynecologic cancer cell panel viability, ATPlite luminescence, 48 h, control line for the selectivity index; series mostly up to 57.5 µM
# How it was run: as §2
# JEG-3 = experiment: as above; settings: Gynecologic cancer cell panel viability, ATPlite luminescence, 48 h; series mostly up to 57.5 µM
# How it was run: as §2
# OV90 = experiment: as above; settings: Gynecologic cancer cell panel viability, ATPlite luminescence, 48 h; series mostly up to 57.5 µM
# How it was run: as §2
# PA-1 = experiment: as above; settings: Gynecologic cancer cell panel viability, ATPlite luminescence, 48 h; series mostly up to 57.5 µM
# How it was run: as §2
# Tov-21-G = experiment: as above; settings: Gynecologic cancer cell panel viability, ATPlite luminescence, 48 h; series mostly up to 57.5 µM
# How it was run: as §2
# Tov112D = experiment: as above; settings: Gynecologic cancer cell panel viability, ATPlite luminescence, 48 h; series mostly up to 57.5 µM
# How it was run: as §2
# HaCat = experiment: Cytotoxic Profiling of Annotated Libraries Using Quantitative High-Throughput Screening (AID 1296008); settings: Five cell lines viability, CellTiter-Glo ATP luminescence, 48-72 h; max response: stronger effect = lower value; note: nearly all actives have a fitted effect of over 60% in size; note: potency is the fitted concentration of half-maximal effect
# How it was run: as §1
# CAOV3 = experiment: Primary qHTS to identify gynecologic anti-cancer compounds using libraries of approved drugs and bioactive compounds (AID 1345084); settings: Gynecologic cancer cell panel viability, ATPlite luminescence, 48 h; series mostly up to 57.5 µM; note: nearly all actives have a fitted effect of over 55% in size; note: potency is the fitted concentration of half-maximal effect
# How it was run: as §2
# [8] = Primary fluorescence-based thiol-reactive (MSTI) qHTS assay for identification of artifact compounds. (AID 1845221); note: nearly all actives have a fitted effect of over 65% in size; note: potency is the fitted concentration of half-maximal effect
# How it was run: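 Thiol-reactive compounds detected by quenching of 4 uM MSTI fluorescence (525/598 nm) after 1 h room-temperature dark incubation in PBS pH 7.4, 2% DMSO. qHTS titration; percent inhibition Hill-fitted against Acetyl-MSTI/MSTI controls.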
smiles,measurement,setting,value
CCOC(=O)Nc1ccc(NCc2c(C)cc(C)cc2C)cc1N,Potency,[1],inactive
same,Potency,[2],inactive
same,Potency,[3],inactive
same,Potency,[4],inactive
same,outcome,[5],inactive
same,Potency,[6],inactive
same,Potency,[7],inactive
same,max response,NIH3T3,0.149%
same,Potency,C33A,inactive
same,Potency,CASKI,inactive
same,Potency,Es-2,inactive
same,Potency,Hek293T,inactive
same,Potency,JEG-3,inactive
same,Potency,OV90,inactive
same,Potency,PA-1,inactive
same,Potency,Tov-21-G,inactive
same,Potency,Tov112D,inactive
Cc1ccccc1C1=CCN(C)CC1,Potency,[1],inactive
same,Potency,[2],inactive
same,Potency,[3],inactive
same,outcome,[5],inactive
same,Potency,[6],inactive
same,max response,HaCat,-6.61%
same,Potency,CAOV3,inactive
same,Potency,CASKI,inactive
same,Potency,Es-2,inactive
same,Potency,Hek293T,inactive
same,Potency,JEG-3,inactive
same,Potency,OV90,inactive
same,Potency,PA-1,inactive
same,Potency,Tov-21-G,inactive
same,Potency,Tov112D,inactive
C[C@H]1CCC[C@H](O)CCC/C=C/c2cc(O)cc(O)c2C(=O)O1,Potency,[1],inactive
same,Potency,[2],inactive
same,Potency,[3],inactive
same,outcome,[5],inactive
same,Potency,[8],inactive
same,Potency,[6],inactive
same,Potency,[7],inactive
same,outcome,NIH3T3,inactive
same,Potency,C33A,inactive
same,Potency,CAOV3,inactive
same,Potency,CASKI,inactive
same,Potency,Es-2,inactive
same,Potency,Hek293T,inactive
same,Potency,JEG-3,inactive
same,Potency,OV90,inactive
same,Potency,PA-1,inactive
same,Potency,Tov-21-G,inactive
same,Potency,Tov112D,inactive
CN1C(=O)[C@]23CC4C(C)(C)[C@@]5(C[C@@]41CN2CC[C@@]3(C)O)C(=O)Nc1c5ccc2c1OC=CC(C)(C)O2 (stereo partly specified),Potency,[2],inactive
same,Potency,[3],inactive
same,Potency,[4],inactive
same,outcome,[5],inactive
same,Potency,[6],inactive
same,Potency,[7],inactive
same,max response,HaCat,-7.56%
same,max response,NIH3T3,-0.852%
same,Potency,C33A,inactive
same,Potency,CAOV3,inactive
same,Potency,CASKI,inactive
same,Potency,Es-2,inactive
same,Potency,Hek293T,inactive
same,Potency,JEG-3,inactive
same,Potency,OV90,inactive
same,Potency,PA-1,inactive
same,Potency,Tov-21-G,inactive
same,Potency,Tov112D,inactive
C/C=C(\C)C(=O)O[C@H]1CC2C(=C1C)[C@H]1OC(=O)[C@](C)(O)[C@]1(O)[C@H](OC(=O)CCC)C[C@@]2(C)OC(C)=O (stereo partly specified),Potency,[1],inactive
same,Potency,[2],inactive
same,Potency,[4],inactive
same,outcome,[5],inactive [at 25.7 µM]
same,Potency,[8],inactive
same,Potency,[6],inactive
same,Potency,[7],inactive
same,Potency,NIH3T3,4470 nM (active)
same,Potency,Hek293T,inactive
same,Potency,PA-1,5010 nM (active)
same,Potency,Tov112D,5010 nM (active)
Cc1[nH]c2ccc(Cl)cc2c1CCN(C)C,Potency,[1],inactive
same,Potency,[2],inactive
same,Potency,[3],inactive
same,Potency,[4],inactive
same,outcome,[5],inactive
same,Potency,[8],inactive
same,Potency,[6],inactive
same,Potency,[7],inactive
same,outcome,NIH3T3,inactive
same,Potency,C33A,inactive
same,Potency,CAOV3,inactive
same,Potency,CASKI,inactive
same,Potency,Es-2,inactive
same,Potency,Hek293T,inactive
same,Potency,JEG-3,inactive
same,Potency,OV90,inactive
same,Potency,PA-1,inactive
same,Potency,Tov-21-G,inactive
same,Potency,Tov112D,inactive
NC(=O)[C@@H](CC1CC1)[C@@H](CCC(F)(F)F)C(=O)N[C@H]1N=C(c2ccccc2)c2cccc(F)c2NC1=O,Potency,[1],inactive
same,Potency,[3],inactive
same,Potency,[4],inactive
same,outcome,[5],inactive
same,Potency,[8],inactive
same,Potency,[6],inactive
same,Potency,[7],inactive
same,max response,HaCat,-25%
same,max response,NIH3T3,-16.9%
same,Potency,C33A,inactive
same,Potency,CAOV3,inactive
same,Potency,CASKI,inactive
same,Potency,Es-2,inactive
same,Potency,Hek293T,inactive
same,Potency,JEG-3,inactive
same,Potency,OV90,inactive
same,Potency,PA-1,inactive
same,Potency,Tov-21-G,inactive
same,Potency,Tov112D,inactive
O=C1CN=C(c2cccc(Br)c2)c2oc3ccccc3c2N1,Potency,[1],inactive
same,Potency,[2],inactive
same,Potency,[3],inactive
same,Potency,[4],inactive
same,outcome,[5],inactive
same,Potency,[8],inactive
same,Potency,[6],inactive
same,Potency,[7],inactive
same,Potency,C33A,inactive
same,Potency,CAOV3,inactive
same,Potency,CASKI,inactive
same,Potency,Es-2,inactive
same,Potency,OV90,inactive
same,Potency,Tov-21-G,inactive
C[C@]12CC[C@H](O)CC1=CC[C@@H]1C2CC[C@]2(C)[C@@H](C3=CC(=O)OC3)CC[C@]12O (stereo partly specified),Potency,[1],inactive
same,Potency,[2],inactive
same,Potency,[3],inactive
same,Potency,[4],inactive
same,outcome,[5],inactive
same,Potency,[6],inactive
same,Potency,[7],inactive
same,max response,NIH3T3,-1.39%
same,Potency,CASKI,inactive
same,Potency,Es-2,11200 nM (active)
same,Potency,Tov-21-G,10000 nM (active)
same,Potency,Tov112D,7080 nM (active)
CO/C1=C\C(C)=C\[C@@H](C)[C@@H](O)[C@@H](C)C/C(C)=C/C=C/[C@H](OC)[C@@H]([C@@H](C)[C@@H](O)[C@H](C)[C@@]2(O)C[C@@H](O)[C@H](C)[C@@H](C(C)C)O2)OC1=O,Potency,[1],inactive
same,Potency,[4],inactive
same,outcome,[5],inactive
same,Potency,[8],inactive
same,Potency,[6],inactive
same,Potency,[7],inactive
same,Potency,C33A,141 nM (active)
same,Potency,CAOV3,126 nM (active)
same,Potency,CASKI,inactive
same,Potency,Es-2,79.4 nM (active)
same,Potency,Hek293T,100 nM (active)
same,Potency,JEG-3,inactive
same,Potency,OV90,89.1 nM (active)
same,Potency,PA-1,89.1 nM (active)
same,Potency,Tov112D,100 nM (active)
O=C(NCCN1CCC2(CC1)C(=O)NCN2c1cccc(F)c1)c1ccc(F)c(F)c1,Potency,[1],inactive
same,Potency,[2],inactive
same,Potency,[3],inactive
same,Potency,[4],inactive
same,outcome,[5],inactive
same,Potency,[8],inactive
same,Potency,[6],inactive
same,Potency,[7],inactive
same,max response,NIH3T3,-17.5%
same,Potency,C33A,inactive
same,Potency,CAOV3,inactive
same,Potency,CASKI,inactive
same,Potency,Es-2,inactive
same,Potency,Hek293T,inactive
same,Potency,JEG-3,inactive
same,Potency,OV90,inactive
same,Potency,PA-1,inactive
same,Potency,Tov-21-G,inactive
same,Potency,Tov112D,inactive
CC/C=C/C=C/C1(C)OC(OC)=C(C(=O)C2C(C)C(=O)c3cc(OC)c(O)c(O)c3C2(C)O)C1=O (stereo unspecified),Potency,[1],10000 nM (active)
same,Potency,[2],inactive
same,Potency,[3],inactive
same,outcome,[5],inactive [at 25.7 µM]
same,Potency,[8],1300 nM (active)
same,Potency,[6],inactive
same,Potency,[7],inactive
same,Potency,C33A,inactive
same,Potency,CAOV3,inactive
same,Potency,CASKI,inactive
same,Potency,Hek293T,inactive
same,Potency,JEG-3,inactive
same,Potency,OV90,inactive
same,Potency,Tov112D,inactive
